DAX1 inh-1: DAX1 (NR0B1) inhibitors, primary screen, cell-based, HEK293, Gal4-DAX1, luciferase luminescence; Nuclear receptor subfamily 0 group B member 1 (Homo sapiens), P51843; HEK293 Gal4-DAX1 luciferase reporter; inhibition, % at 6.75 µM; hit rate 0.99% among 340,000; AID 504766, 2011;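 active = inhibition above the mean over all tested compounds plus 3 SD, cut at about 4.2% in these data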;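 note: inhibition shows as a rise in luminescence from relieved DAX1 repression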
Target sequence (P51843 207-470 limits assumed): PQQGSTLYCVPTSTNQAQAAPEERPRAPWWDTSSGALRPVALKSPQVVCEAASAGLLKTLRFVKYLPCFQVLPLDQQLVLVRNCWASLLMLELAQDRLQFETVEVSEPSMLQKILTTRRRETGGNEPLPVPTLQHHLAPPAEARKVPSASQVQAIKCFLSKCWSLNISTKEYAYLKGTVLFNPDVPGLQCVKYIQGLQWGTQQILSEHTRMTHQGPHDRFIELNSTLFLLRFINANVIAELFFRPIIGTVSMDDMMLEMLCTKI
ssDAF-12 act: S. stercoralis DAF-12 nuclear receptor activators, primary screen, cell-based, luminescence, HEK293, GRIP1 co-expression, lit1-tk-luc; HEK293 ssDAF-12/GRIP1 lit1-tk-luc reporter; % of 3 µM dafachronic acid response; Nuclear hormone receptor DAF-12 (Strongyloides stercoralis); hit rate 1% among 370,000; activation, % at 6.8 µM;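 active = activation above the mean over all tested compounds plus 3 SD, cut at about 0.9% in these data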
hgDAF12 agonist: H. glycines DAF-12 receptor agonists, primary screen, cell-based, luminescence, HEK293, GAL4 fusion, UAS-luciferase; HEK293 GAL4-hgDAF12 UAS-luciferase reporter, agonist luminescence; normalized to butyrate control; activation, % at 6.8 µM; hit rate 1.8% among 370,000; AID 687014, 2013;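 active = activation above a cutoff set at the mean of all screened compounds plus 3 SD, cut at about 10% in these data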
hcDAF-12 act: H. contortus DAF-12 nuclear receptor activators, primary screen, cell-based, luminescence, HEK293, lit1-tk-luc reporter; HEK293 hcDAF-12 lit1-tk-luc reporter; 0% DMSO, 100% Δ7-dafachronic acid; activation, % at 6.8 µM; hit rate 1.4% among 370,000; AID 652067, 2013;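 active = activation above the mean of all tested compounds plus 3 SD, cut at about 5.5% in these data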
SMARCA2 activ: SMARCA2 (BRM) function activators, primary screen, cell-based, luminescence, high throughput. MG213 cells, MMTV-luciferase reporter, dexamethasone, overnight. activation, % at 9.1 µM. hit rate 1% among 370,000. AID 652017, 2013; in the data active = activation above about 7.8%
DAX1 inh-2: DAX1 (NR0B1) inhibitors on StAR promoter, primary screen, cell-based, luminescence, SF-1 (NR5A1), full-length DAX-1; HEK293T StAR-luciferase reporter, SF-1/DAX-1 repression relief; inhibition, % at 6.8 µM; hit rate 1.1% among 370,000; AID 652010, 2013;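 active = inhibition above the mean over all tested compounds plus 3 SD, cut at about 3.6% in these data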;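 note: higher inhibition means more luminescence from relief of DAX-1 repression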
Numbers stand for hits; n = inactive; x = not tested or not shown. Shown are actives, neighbours in structure and some others; about 4.8% of the full set was active somewhere.

SMILES	DAX1 inh-1	ssDAF-12 act	hgDAF12 agonist	hcDAF-12 act	SMARCA2 activ	DAX1 inh-2
CC(=O)Nc1cc(-c2cccc(F)c2)cn2c(-c3ccc(F)c(Cl)c3)cnc12	x	n	n	n	n	4.5
Fc1ccc(-c2nnc(CSc3nnc4ccccn34)o2)cc1	n	n	n	n	n	n
CCc1nnc(NC(=O)CCC(=O)N2CCN(S(=O)(=O)c3ccc(OC)cc3)CC2)s1	n	n	n	n	n	n
CCCC[C@H]1C2CC(OC(=O)Nc3ccc(Cl)cc3)C(C2)[C@H]2CCCCN21 (stereo partly specified)	x	n	n	n	n	n
O=C(/C=C/c1ccccc1)c1ccc(NC2=NCCCS2)cc1	n	n	n	n	n	n
CC1CC(C(O)c2ccccn2)C(=O)C(C(O)c2ccccn2)C1 (stereo unspecified)	n	2.0	n	n	n	n
COCCNC(=O)c1c(N)[nH]c(C(=O)c2ccc(Br)cc2)c1-c1ccc(Br)cc1	x	n	n	n	n	n
O=S(=O)(c1ccc(Cl)s1)N1CCC(c2cn3ccccc3n2)CC1	x	n	n	n	n	n
Cc1c(C(=O)O)cc(C(C)(C)C)n1CCSCCO	6.8	n	n	n	n	n
C=C(C)Cn1c(SCC(=O)N/N=C(\C)c2ccc([N+](=O)[O-])cc2)nnc1-c1ccc(Br)cc1	x	n	n	n	n	n
COC(=O)C1=C(C)N(C)C(=NCc2ccc(OC)cc2)NC1c1ccc(C(F)(F)F)cc1 (stereo unspecified)	x	n	n	n	n	n
Cc1c(-n2c(O)c(C3=c4ccccc4=NC3=O)sc2=O)c(=O)n(-c2ccccc2)n1C	n	1.1	n	n	n	n
Oc1ccc(Br)cc1-c1cc(-c2ccccc2F)[nH]n1	n	n	n	5.8	n	n
COc1ccc(OCC(=O)C2CC2)c(C#N)c1	7.2	n	n	n	n	n
O=C(CSc1nnc(-c2cccnc2)n1-c1ccc(Cl)cc1)Nc1ccccc1-c1ccccc1	x	n	n	n	n	n
Clc1cccc(NCc2ccccc2)n1	4.9	n	n	n	n	n
Cc1ccc(C(=O)/C=C/N(C)C)cn1	6.8	n	n	n	n	n
COC(=O)[C@]12C[C@H](CC(=O)N3CCN(C(=O)C4CC4)CC3)C(=O)N(Cc3ccc4c(c3)OCO4)C1=C[C@H](C(C)C)O[C@@H]2C1CC1	x	n	n	n	n	n
O=C(NN1C(=O)C2C3C=CC(C4CC34)C2C1=O)c1ccccc1Cl (stereo unspecified)	5.1	n	n	n	n	n
O=C(Nc1cc(C(F)(F)F)ccc1N1CCOCC1)c1cccs1	4.6	n	n	n	n	n
CCCCCCCCN1C(=O)[C@@H](CC(=O)NCC2CCCCC2)C[C@@]2(C(=O)OC)C1=C[C@H](C(C)(C)C)O[C@@H]2C	x	n	n	n	n	n
Nc1c(C(=O)N2CCCCC2)sc2nc3c(cc12)CCCC3	n	n	12.5	n	n	n
COc1ccccc1CCNC(=O)c1ccccc1SCC(=O)N1CCCC1	n	n	n	n	n	n
O=C(CSc1nnc(-c2cnccn2)n1-c1ccccc1)Nc1ccc2c(c1)OCCO2	x	n	n	n	n	n
Nc1ccccc1SCC(=O)Nc1ccc2c(c1)OCO2	n	n	n	n	n	4.2
SMILES	DAX1 inh-1	ssDAF-12 act	hgDAF12 agonist	hcDAF-12 act	SMARCA2 activ	DAX1 inh-2
Cc1nnc2sc(-c3ccc(N(C)C)cc3)nn2c1=O	n	n	12	n	n	n
CCOc1ccc(-n2c(SCC(=O)Nc3ccc(S(=O)(=O)Nc4nccs4)cc3)nnc2-c2ccncc2)cc1	x	n	n	n	n	n
CC1CC1C(=O)N1CCC(Oc2cccnc2)CC1 (stereo unspecified)	x	n	n	n	n	n
COc1ccc(C2CC(=O)C(c3ccc(Br)cc3)=CN2Cc2ccccc2)cc1 (stereo unspecified)	x	n	n	n	n	n
O=C(NCCc1ccc(Cl)cc1)c1ccc2c(c1)OCCO2	n	n	11	n	n	n
Nn1c(SCC(=O)Nc2nccs2)nnc1-c1cc(-c2ccc(F)cc2)n[nH]1	x	n	n	n	n	n
CC(C)Cn1c2c(c(=O)[nH]c1=O)C(NS(=O)(=O)c1ccc(Cl)cc1)(C(F)(F)F)C(=O)N2 (stereo unspecified)	4.3	n	n	n	n	n
Cn1cc(Br)c(C(=O)N2CCc3ccccc32)n1	n	n	n	5.9	n	n
COC(=O)c1ccc2nc(C3CCCCC3)c(CC(C)(C)C)n2c1	x	n	n	n	n	n
O=C(CCNc1ccc(Cc2ccncc2)cc1)c1ccc([N+](=O)[O-])cc1	n	11	n	n	n	n
Cc1cc(C(=O)Nc2sc3c(c2C#N)CCCC3)no1	n	n	11.6	n	n	n
NS(=O)(=O)c1ccc(NC(=S)NC(=O)c2ccc3c(c2)OCO3)cc1	n	n	n	n	n	n
COc1cccc(NS(=O)(=O)NC(=O)c2c[nH]c3ccccc23)c1	n	n	n	n	n	n
COC(=O)[C@]1(CNC(C)=O)CC(=O)N(C)[C@@H]1c1ccccc1	x	n	n	n	n	n
CCn1c(Cc2cccs2)nnc1SCC(=O)Nc1ccccc1-c1ccccc1	x	n	n	n	n	n
CN(C)/C=N/S(=O)(=O)c1ccc(Cl)cc1	4.4	n	n	n	n	n
Cc1cccc(-n2ncc3c(NCc4cccs4)ncnc32)c1	n	1.2	n	n	n	n
Cc1cccc(NC(=O)CSc2nc3sc(C)cc3c(=O)n2C)c1	n	n	n	n	n	n
CCOc1ccccc1NC(=O)CSc1nnc2c(CC)c(C)nc(N)n12	n	n	n	n	7.9	n
CC(C)CN1C(=O)[C@@]2(CC(=O)N(C)C2c2ccccc2)c2cc(-n3cc(CCCC#N)nn3)ccc21 (stereo partly specified)	x	n	n	n	n	n
S=c1[nH]nc(-c2cc(-c3ccccc3)n[nH]2)n1/N=C/c1cccc2ccccc12	x	n	n	n	n	n
O=C(c1cc(Cl)cc(Cl)c1)N1CC[C@H]2[C@H](CCCN2Cc2cc(F)cc(F)c2)C1	x	n	n	n	n	n
Cc1ccc(SCC(=O)NNC(=O)c2cncc(Br)c2)cc1	5.9	n	n	n	n	n
